From ChEMBL document CHEMBL3988442, “University of Dundee, Small-Polar-MMV Screening Library” (2021) come the findings set out here.

For the experiment, the target named is Shiga toxin 2 (Escherichia coli O157:H7) (UniProt P09385+P09386). In words: E. coli 0.157:H7 Shiga Toxin SOP - stx2 screening assay. It is filed as functional. Also noted: scale not given: direction of the effect not stated beside the values. Conditions: 30 µM.
Consider `CCc1n[nH]c(C2CN(C(=O)c3cnns3)CCO2)n1` (stereo not given), for which the Percent Effect turned out to be 10.8%.

Consider `CC(C)(C)NC(=O)NC(=O)CNC(C)(C)c1ccc2c(c1)OCCO2`, for which the Percent Effect amounted to 41.7%.

With `Cn1cnc2c1C(COCc1cccnc1)N(Cc1ccccn1)CC2` (stereo not given), the Percent Effect was -18.6%.

Turning to `CN(Cc1ccsc1)C(=O)c1cc2c([nH]c1=O)CCCC2=O`, the Percent Effect was 12.2%.

Regarding `CC(C)(C)c1nc(CN2CCC(c3nc4cc(Cl)ccc4o3)CC2)no1`, the Percent Effect is -14.9%.

With `Cc1ccc(C(=O)N2CCN(Cc3nc(C(C)C)no3)CC2)c(=O)[nH]1`, the Percent Effect was found to be 26.1%.

As to `CCc1nccn1C1CCCN(C(=O)c2ccc3[nH]cnc3c2)C1` (stereo not given), the Percent Effect is 11.5%.

With `Cc1cnc2n(c1=O)CC(C(=O)Nc1ccccc1Cl)CS2` (stereo not given), the Percent Effect was -4.63%.

As for `O=C(NCc1nnc2n1CCCC2)N(Cc1ccccc1F)C1CC1`, the Percent Effect worked out at 7.01%.

Consider `CCn1cc(CN2CCC(c3nnc(CN(C)C)n3CC)CC2)cn1`, for which the Percent Effect was -57.2%.

For the compound `CNc1snc(C)c1C(=O)N1CCCC(n2nc(C)cc2C)C1` (stereo not given), the Percent Effect was -3.59%.

Turning to `C[C@@H]1CN(C(=O)c2ccc(C#N)nc2)C[C@@]1(O)C1CC1`, the Percent Effect was -1.27%.

`CC(=O)N1CCCC(c2ccc(Nc3nc(C)cc(C)n3)cn2)C1` (stereo not given): the Percent Effect was 3.11%.

With `Cc1nc(CN2CCCC(N(C)CCc3ccncc3)C2)no1` (stereo not given), the Percent Effect is 22.9%.

`Cc1ccc(N2CC3(COCCN(Cc4cccnc4)C3)OCC2=O)s1` (stereo not given): the Percent Effect was -4.57%.

On to `CC1CCN(c2ncc3c(n2)CN(c2ccccc2)C3=O)CC1`, for which the Percent Effect was -36.5%.

As to `Cc1ccc(-c2cc(C(=O)NC(C)C(=O)N3CCCCC3)on2)cc1` (stereo not given), the Percent Effect was -5.52%.

Consider `Cc1ccc(CN2CC[C@H]3OCC[C@@H](C(=O)NC4CC4)[C@@H]3C2)o1`, for which the Percent Effect is -6.37%.

On to `O=C(NCCC1=CCCCC1)C1CCCN(c2ccc3nncn3n2)C1` (stereo not given), for which the Percent Effect was -5.94%.

Take `Cc1nnc(NC(=O)NCc2cc(F)cc(F)c2)s1`: the Percent Effect was determined as 29.7%.

On to `O=C(NCCCN1CCOCC1)c1cc(-c2ccc3c(c2)CCO3)n[nH]1`, for which the Percent Effect is -67.7%.

On to `Cc1ccc(NC(=O)NC(C)c2nc[nH]n2)s1` (stereo not given), for which the Percent Effect worked out at 17.2%.

`Cc1nccn1C1CCCN(C(=O)c2cc3ccccc3[nH]2)C1` (stereo not given): the Percent Effect stood at 0.146%.

For the compound `CNc1cc(C2CCCN2Cc2ccccc2C(=O)O)ccn1` (stereo not given), the Percent Effect was -8.27%.

For `CN(C)S(=O)(=O)N1CCC(Oc2ccc(C#N)cn2)CC1`, the Percent Effect was -4.88%.

In the case of `CC(C)Oc1ncccc1CNC(=O)c1ccco1`, the Percent Effect is -7.65%.

Regarding `Clc1snnc1CN1CCCC(Cn2cncn2)C1` (stereo not given), the Percent Effect is -33%.

As for `CCc1nc(CC(=O)NCC(Cc2ccc(F)cc2)C(N)=O)cs1` (stereo not given), the Percent Effect amounted to 3.77%.

For `CC(Cn1ccnc1)NC(=O)NCCc1ccc2c(c1)OCCO2` (stereo not given), the Percent Effect turned out to be 2.84%.

As for `O=C(NCN1CCc2ccccc2C1)c1cnccn1`, the Percent Effect was -18.9%.

For the compound `O=C(CCNC(=O)c1ccoc1)Nc1c(F)cccc1F`, the Percent Effect is -4.74%.

Regarding `CN(C)C(=O)c1cccc(NC(=O)N(CCO)Cc2ccsc2)c1`, the Percent Effect was -18.5%.

For the compound `Cc1noc(C)c1CN1CC2(CCN(C(=O)c3c[nH]cn3)C2)CC1=O` (stereo not given), the Percent Effect is -14.1%.

As for `O=C(CCOc1ccccc1)N1CCC(Nc2cccnn2)CC1`, the Percent Effect amounted to 6.7%.

For `O=C(NCC(Cc1cccc(F)c1)N1CCCC1=O)c1ccccc1` (stereo not given), the Percent Effect was -0.947%.

Consider `Cc1[nH]c(=O)[nH]c(=O)c1CN1CCCC(CCc2c(F)cccc2F)C1` (stereo not given), for which the Percent Effect is 0.432%.

Turning to `O=c1ccc2c(n1CCN1CCCC1)CCN(Cc1ccoc1)CC2`, the Percent Effect was -1.66%.

As for `COCCN1CC(C(=O)NCc2ccnc(-n3cccn3)c2)CC1=O` (stereo not given), the Percent Effect was -36.8%.

For `Cc1cc(C(F)(F)F)nn1C(C)C(=O)Nc1ccncc1` (stereo not given), the Percent Effect is -29.5%.

As to `Cc1nccc(CN2CC[C@H](Oc3cccc(F)c3)[C@@](C)(O)C2)n1`, the Percent Effect was -25.4%.
